Data from PubChem BioAssay (Tox21).
Where “and” joins values, the source holds several entries; their conditions need not be identical. Identical values can stand only once. Results filed as inconclusive are left out. A call without a number means that no potency is given here. The source holds several records for some structures; these can differ, active in one and inactive in another. Calls of active or inactive are those of the source. Unless noted, the call rests on the fitted dose curve.

Legend:
[1] = Nuclear factor erythroid 2-related factor 2/antioxidant responsive element (Nrf2/ARE) small molecule agonists: luciferase reporter gene qHTS assay in human keratinocytes (AID 1919969); further: nearly all actives have a fitted effect of over 35% in size; further: potency means the concentration at half of the fitted maximal effect
[2] = target: Gonadotropin-releasing hormone receptor (Homo sapiens) (UniProt P30968); assay: Human gonadotropin-releasing hormone receptor (GnRHR) small molecule agonists, calcium flux assay in GnRHR-HEK293 cells (AID 1920063); further: nearly all actives have a fitted effect of over 35% in size
Chain of Gonadotropin-releasing hormone receptor (Homo sapiens) (P30968 whole entry, looked up): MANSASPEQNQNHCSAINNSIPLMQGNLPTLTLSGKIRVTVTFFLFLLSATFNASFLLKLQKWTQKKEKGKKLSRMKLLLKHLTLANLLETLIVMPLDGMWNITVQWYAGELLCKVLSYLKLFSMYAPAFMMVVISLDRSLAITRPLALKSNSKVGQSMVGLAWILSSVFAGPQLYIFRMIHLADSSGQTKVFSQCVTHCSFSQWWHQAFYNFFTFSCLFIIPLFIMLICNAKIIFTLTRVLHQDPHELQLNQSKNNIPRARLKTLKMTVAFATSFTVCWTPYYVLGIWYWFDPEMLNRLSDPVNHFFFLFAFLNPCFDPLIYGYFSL
Summary of the method: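 Cells: HEK293 stably expressing human GnRHR. Steps: overnight (18 h) culture, 1 h calcium dye loading at 37 C, compound addition, kinetic fluorescence read at 480/540 nm. Each compound tested at 15 concentrations in triplicate.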

[3] = target: KiSS-1 receptor (Homo sapiens) (UniProt Q969F8); assay: Human kisspeptin (KISS1R) small molecule agonists, calcium flux assay in KISS1R-HEK293 cells (AID 1920064; active means well fitted activation curve with a large enough effect in the repeat runs)
Chain of KiSS-1 receptor (Homo sapiens) (Q969F8 whole entry, looked up): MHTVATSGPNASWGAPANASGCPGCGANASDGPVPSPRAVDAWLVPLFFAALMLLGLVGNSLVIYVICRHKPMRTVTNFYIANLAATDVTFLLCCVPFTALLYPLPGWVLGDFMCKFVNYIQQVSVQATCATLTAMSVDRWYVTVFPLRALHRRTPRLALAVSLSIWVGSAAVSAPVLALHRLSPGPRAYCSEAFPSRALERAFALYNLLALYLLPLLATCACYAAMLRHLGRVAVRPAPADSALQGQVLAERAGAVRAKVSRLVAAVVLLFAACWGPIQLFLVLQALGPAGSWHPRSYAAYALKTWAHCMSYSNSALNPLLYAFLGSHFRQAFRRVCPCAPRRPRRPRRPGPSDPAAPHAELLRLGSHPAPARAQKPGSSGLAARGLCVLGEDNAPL
Summary of the method: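 Cells plated and incubated 18 h; dye added, 1 h at 37 C; compounds in DMSO pinned in; signal read at 480/540 nm every second for 3 min. Each compound tested at 15 concentrations in triplicate.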

[4] = G protein-coupled receptor (GPCR) small molecule agonists, calcium flux assay: HEK293 wild type cell line counter screen (AID 1920065); further: potency means the concentration at half of the fitted maximal effect
Summary of the method: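 Counter-screen of the Tox21 10K library for non-specific calcium release: dye-loaded cells received compounds in DMSO and were monitored by kinetic fluorescence (480/540 nm, 3 min). Fifteen concentrations, run in triplicate.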

[5] = p53 small molecule agonists, cell-based qHTS assay with rat liver microsomes (AID 1963578)
Summary of the method: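 Each plate received p53RE-bla cells, then compound, then rat liver microsomes and NADPH (both 0.5 mg/mL final). Plates were held 16 h at 37 C, and beta-lactamase activity was detected with LiveBLAzer over 2 h.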

[6] = p53 small molecule agonists, cell-based qHTS assay with human liver microsomes: qHTS cell viability counter screen (AID 1963579); further: nearly all actives have a fitted effect of over 45% in size
Summary of the method: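 Tox21 library compounds, delivered from DMSO stocks, were tested on p53RE-bla cells together with 0.5 mg/mL human liver microsomes and 0.5 mg/mL NADPH (final) over 16 h at 37 C; CellTiter-Glo luminescence served as the cytotoxicity measure.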

[7] = p53 small molecule agonists, cell-based qHTS assay with rat liver microsomes: qHTS cell viability counter screen (AID 1963580); further: nearly all actives have a fitted effect of over 45% in size
Summary of the method: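 In HCT-116 cells carrying a p53 response element-bla reporter, compounds were metabolically activated in situ by rat liver microsomes with NADPH over 16 h. Cell ATP content then served as the cytotoxicity measure.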

[8] = p53 small molecule agonists, cell-based qHTS assay: qHTS cell viability counter screen (AID 1963581); further: nearly all actives have a fitted effect of over 45% in size; further: potency means the concentration at half of the fitted maximal effect
Summary of the method: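 Cells: HCT-116 with p53 response element-driven beta-lactamase. Treatment: 16 h, 37 C, compounds in DMSO. Read: CellTiter-Glo luminescence after 30 min RT.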

[9] = p53 small molecule agonists, cell-based qHTS assay (AID 1963582; active means well fitted activation curve with a large enough effect in the signal ratio in the repeat runs, not every such curve was filed as active; the % refers to the signal ratio)
Summary of the method: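 Quantitative HTS in p53RE-bla cells: after a 5 h settling period, compounds delivered in DMSO were left on cells for 16 h at 37 C, and reporter induction was measured as fluorescence following 2 h substrate loading.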

[10] = target: 5-hydroxytryptamine receptor 2A (Homo sapiens) (UniProt P28223); assay: 5-hydroxytryptamine receptor 2A (HTR2A) small molecule antagonists, cell-based qHTS assay (AID 1963586); further: nearly all actives have a fitted effect of over 45% in size
Chain of 5-hydroxytryptamine receptor 2A (Homo sapiens) (P28223 whole entry, looked up): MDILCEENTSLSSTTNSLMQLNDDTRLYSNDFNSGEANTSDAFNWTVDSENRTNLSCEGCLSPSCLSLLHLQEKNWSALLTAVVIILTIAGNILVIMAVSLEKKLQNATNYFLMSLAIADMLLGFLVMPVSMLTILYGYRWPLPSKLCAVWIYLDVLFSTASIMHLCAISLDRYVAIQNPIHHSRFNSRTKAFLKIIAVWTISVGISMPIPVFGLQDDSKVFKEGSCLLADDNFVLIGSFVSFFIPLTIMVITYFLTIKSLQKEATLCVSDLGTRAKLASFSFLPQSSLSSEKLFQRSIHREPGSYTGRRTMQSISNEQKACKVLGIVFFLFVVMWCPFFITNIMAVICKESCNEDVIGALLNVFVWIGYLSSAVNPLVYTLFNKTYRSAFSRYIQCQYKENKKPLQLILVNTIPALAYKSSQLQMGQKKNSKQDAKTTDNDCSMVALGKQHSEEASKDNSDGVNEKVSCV
Summary of the method: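 Antagonist-mode intracellular calcium assay: DOI (4 nM) added after 5 min compound pre-incubation at room temperature to dye-loaded HTR2A-CHO cells. Fluorescence followed for 3 min, sampled every second.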

[11] = target: Muscarinic acetylcholine receptor M1 (Homo sapiens) (UniProt P11229); assay: Cholinergic receptor muscarinic 1 (CHRM1) small molecule antagonists, cell-based qHTS assay (AID 1963588); further: nearly all actives have a fitted effect of over 40% in size; further: potency means the concentration at half of the fitted maximal effect
Chain of Muscarinic acetylcholine receptor M1 (Homo sapiens) (P11229 whole entry, looked up): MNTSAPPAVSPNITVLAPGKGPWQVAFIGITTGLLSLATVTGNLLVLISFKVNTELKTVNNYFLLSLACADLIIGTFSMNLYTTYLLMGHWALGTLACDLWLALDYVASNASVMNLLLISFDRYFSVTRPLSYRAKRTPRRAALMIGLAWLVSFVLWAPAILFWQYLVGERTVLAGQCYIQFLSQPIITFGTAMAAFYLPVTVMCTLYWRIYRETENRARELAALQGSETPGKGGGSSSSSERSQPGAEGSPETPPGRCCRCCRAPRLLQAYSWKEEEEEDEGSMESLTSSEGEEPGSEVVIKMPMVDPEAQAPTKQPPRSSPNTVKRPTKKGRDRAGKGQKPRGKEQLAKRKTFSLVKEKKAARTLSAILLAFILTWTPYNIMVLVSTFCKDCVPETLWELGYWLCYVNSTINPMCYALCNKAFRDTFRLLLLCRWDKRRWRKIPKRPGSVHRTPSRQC
Summary of the method: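 CHRM1-CHO calcium-flux assay, antagonist mode. Cells were seeded 18 h, dye-loaded 1 h at 37 C and given compound for 5 min at RT, then acetylcholine was added at 50nM. FDSS fluorescence was read 3 min; 15 concentrations, three runs.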

[12] = target: Muscarinic acetylcholine receptor M1 (Homo sapiens) (UniProt P11229); assay: Cholinergic receptor muscarinic 1 (CHRM1) small molecule agonists, cell-based qHTS assay (AID 1963589); further: nearly all actives have a fitted effect of over 35% in size
Summary of the method: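 Agonist-mode qHTS in CHO cells stably carrying human muscarinic M1. Intracellular calcium is tracked by fluorescence every second after compound transfer; each compound runs at 15 concentrations in three independent runs.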

[13] = cAMP Responsive Elements (CRE) small molecule agonists, cell-based qHTS assay (AID 1963590)
Summary of the method: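 Agonist mode qHTS in CRE-bla HEK 293T cells: compounds dosed from DMSO for 3 h at 37 C/5% CO2, followed by LiveBLAzer B/G FRET substrate for 2 h at room temperature.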

[14] = cAMP Responsive Elements (CRE) small molecule antagonists, cell-based qHTS assay (AID 1963591; active means well fitted inhibition curve with a large enough effect in the signal ratio in the repeat runs, not every such curve was filed as active; the % refers to the signal ratio)
Summary of the method: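 Antagonist mode: test compounds are co-incubated with the adenylyl cyclase activator NKH477 (0.25 uM final) on CRE-bla HEK293T cells for 3 h at 37 °C, followed by LiveBLAzer substrate loading.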

[15] = target: Beta-2 adrenergic receptor (Homo sapiens) (UniProt P07550); assay: Adrenergic beta2 receptor (ADRB2) small molecule antagonists, cell-based qHTS assay (AID 1963592); further: nearly all actives have a fitted effect of over 50% in size; further: potency means the concentration at half of the fitted maximal effect
Chain of Beta-2 adrenergic receptor (Homo sapiens) (P07550 whole entry, looked up): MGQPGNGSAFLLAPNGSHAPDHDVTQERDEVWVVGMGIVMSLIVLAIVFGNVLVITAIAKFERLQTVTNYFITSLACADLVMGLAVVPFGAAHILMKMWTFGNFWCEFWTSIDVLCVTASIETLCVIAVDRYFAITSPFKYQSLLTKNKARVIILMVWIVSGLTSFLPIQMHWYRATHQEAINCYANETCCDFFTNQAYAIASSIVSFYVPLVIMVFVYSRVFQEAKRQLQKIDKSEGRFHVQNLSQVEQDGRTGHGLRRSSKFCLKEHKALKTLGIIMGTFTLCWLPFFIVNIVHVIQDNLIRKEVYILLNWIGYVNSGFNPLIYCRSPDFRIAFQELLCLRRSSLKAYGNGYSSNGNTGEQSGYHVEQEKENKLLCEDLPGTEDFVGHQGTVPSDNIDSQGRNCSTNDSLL
Summary of the method: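 Cells (CHO, stable ADRB2 overexpression) incubated 18-20hr at 37C; compounds added from DMSO; agonist mix (1nM isoproterenol, 100uM IBMX, 25uM Ro-20-1724) added; 0.5hr RT; d2-cAMP and anti-cAMP-cryptate added; 1hr RT; 665/615 nm read.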

[16] = target: Beta-2 adrenergic receptor (Homo sapiens) (UniProt P07550); assay: Adrenergic beta2 receptor (ADRB2) small molecule agonists, cell-based qHTS assay (AID 1963593);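 further: CHO cells stably overexpressing human ADRB2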
Summary of the method: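 CHO cells stably over-expressing ADRB2 were plated overnight at 37C, then dosed with compounds plus a stimulation mix containing 100uM IBMX and 25uM Ro-20-1724 for 0.5hr at room temperature. cAMP was measured by HTRF competition, 1hr.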

[17] = target: D(2) dopamine receptor (Homo sapiens) (UniProt P14416); assay: Dopamine D2 receptor (DRD2) small molecule agonists, cell-based qHTS assay (AID 1963594); further: nearly all actives have a fitted effect of over 35% in size
Chain of D(2) dopamine receptor (Homo sapiens) (P14416 whole entry, looked up): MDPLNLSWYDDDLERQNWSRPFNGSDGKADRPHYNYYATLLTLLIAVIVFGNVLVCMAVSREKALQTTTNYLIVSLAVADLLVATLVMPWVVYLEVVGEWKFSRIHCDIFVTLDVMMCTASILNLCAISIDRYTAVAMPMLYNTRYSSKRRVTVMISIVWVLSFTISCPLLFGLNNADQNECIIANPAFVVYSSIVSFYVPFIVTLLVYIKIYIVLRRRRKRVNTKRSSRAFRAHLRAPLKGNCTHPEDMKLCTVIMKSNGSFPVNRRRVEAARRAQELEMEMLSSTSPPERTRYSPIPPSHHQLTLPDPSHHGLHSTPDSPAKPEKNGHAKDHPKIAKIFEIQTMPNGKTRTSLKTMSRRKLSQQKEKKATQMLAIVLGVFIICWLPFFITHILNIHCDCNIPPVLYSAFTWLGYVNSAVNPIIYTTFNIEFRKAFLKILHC
Summary of the method: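 HEK293 cells stably expressing DRD2 were cultured 24 h at 37 C, then given Ro20-1724 (0.1 mM final) and compounds for 10 min at room temperature. NKH477 (200nM) was then added for 30 min. cAMP was read by HTRF.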

[18] = p53 small molecule agonists, cell-based qHTS assay with human liver microsomes (AID 1963577);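 further: p53 response element beta-lactamase reporter cells with liver microsomes plus NADPH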
Summary of the method: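 Metabolically competent format: test substances, human liver microsomes and NADPH (both 0.5 mg/mL final) incubated with p53RE-bla cells 16 h at 37 C. Beta-lactamase reporter signal then quantified by fluorescence.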

[19] = target: D(2) dopamine receptor (Homo sapiens) (UniProt P14416); assay: Dopamine D2 receptor (DRD2) small molecule antagonists, cell-based qHTS assay (AID 1963595; active means well fitted inhibition curve with a large enough effect in the signal ratio in the repeat runs, with a control signal flat; the % refers to the signal ratio; further: potency means the concentration at half of the fitted maximal effect)
Summary of the method: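 Human DRD2 antagonist qHTS measuring cAMP by HTRF. The cells are exposed to compound for 10 min, then to NKH477 (200 nM) and quinpirole (12 nM) for 30 min at RT, with Ro20-1724 (0.1 mM) present throughout.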

[20] = target: 5-hydroxytryptamine receptor 2A (Homo sapiens) (UniProt P28223); assay: 5-hydroxytryptamine receptor 2A (HTR2A) small molecule agonists, cell-based qHTS assay (AID 1963587); further: nearly all actives have a fitted effect of over 30% in size
Summary of the method: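 HTR2A-CHO cells, plated 18 h at 37 C/5% CO2, dye-loaded 1 h at 37 C; compounds in DMSO added by pin tool (agonist mode). Intracellular calcium flux read as kinetic fluorescence on FDSS over 2 min at 1 s intervals.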

Row | Structure (SMILES) | Potency [1] | Potency [2] | Potency [3] | Potency [4] | Potency [5] | Potency [6] | Potency [7] | Potency [8] | Potency [9] | Potency [10] | Potency [11] | Potency [12] | Potency [13] | Potency [14] | Potency [15] | Potency [16] | Potency [17] | Potency [18] | Potency [19] | Potency [20]
1 | O=[N+]([O-])c1ccc(Nc2ccc(Nc3ccccc3)c(S(=O)(=O)O)c2)c([N+](=O)[O-])c1 | inactive | inactive | inactive | inactive | inactive | inactive | inactive | inactive | inactive | inactive | inactive | inactive | inactive | inactive | inactive | inactive | inactive | – | – | –
2 | COc1cc2nc(N3CCN(C(=O)C4COc5ccccc5O4)CC3)nc(N)c2cc1OC (stereo not drawn) | inactive | inactive | inactive | inactive | – | inactive | inactive | inactive | inactive | – | – | – | – | – | 26.6 µM (active) | – | – | inactive | inactive | –
3 | O=C(Nc1ccc(S(=O)(=O)N2CCOCC2)cc1)c1cc(Cl)ccc1NS(=O)(=O)c1ccc(Cl)s1 | inactive | inactive | inactive | inactive | – | inactive | inactive | inactive | – | – | – | inactive | inactive | inactive | inactive | – | inactive | inactive | inactive | –
4 | CCCCC/C=C\C/C=C\CCCCCCCC(=O)NC(C)c1ccccc1 (stereo not drawn) | inactive | inactive | inactive | inactive | inactive | inactive | inactive | inactive | – | inactive | inactive | inactive | – | – | inactive | inactive | inactive | – | inactive | inactive
5 | CCc1ccc(C(c2ccc(CC)cc2)C(Cl)Cl)cc1 | inactive and 27.3 µM (active) | inactive | inactive | inactive | – | inactive | inactive | inactive | – | inactive | inactive | inactive | inactive | inactive | inactive | inactive | inactive | inactive | inactive | inactive
6 | NNc1nc(-c2ccc(N)cc2)cs1 | 54.5 µM (active) | inactive | inactive | inactive | – | inactive | inactive | inactive | inactive | inactive | inactive | inactive | – | – | – | – | inactive | inactive | inactive | inactive
7 | COC(=O)c1nc(Cl)c(Cl)nc1N | 5.96 µM (active) | inactive | inactive | inactive | – | – | – | – | – | inactive | inactive | inactive | – | – | inactive | – | inactive | inactive | – | inactive
8 | CC(C)=CCC[C@](C)(O)[C@@H]1CC=C(C)CC1 | 54.5 µM (active) | inactive | inactive | inactive | – | inactive | inactive | inactive | inactive | inactive | inactive | inactive | inactive | – | inactive | inactive | inactive | inactive | inactive | –
9 | O=C(/C=C/c1ccc(O)c(O)c1)O[C@@H]1C[C@@](OC(=O)/C=C/c2ccc(O)c(O)c2)(C(=O)O)C[C@@H](O)[C@@H]1O | inactive | inactive | inactive | inactive | – | inactive | – | inactive | inactive | inactive | inactive | inactive | inactive | inactive | inactive | inactive | inactive | inactive | – | inactive
10 | C=CC(=O)Nc1cc2c(Nc3ccc(F)c(Cl)c3)ncnc2cc1OCCCN1CCOCC1 | inactive | inactive | inactive | inactive | inactive | inactive | inactive | inactive | inactive | – | inactive | inactive | – | – | inactive | – | – | – | inactive | inactive
11 | CSc1ccc2c(c1)C(N1CCN(C)CC1)Cc1ccccc1S2 (stereo not drawn) | inactive | inactive | inactive | inactive | – | inactive | inactive | inactive | – | – | 0.729 µM (active) | inactive | – | – | inactive | – | inactive | inactive | 0.0473 µM (active) | inactive
12 | Nc1cccc2c(N)cccc12 | 13.7 µM (active) | inactive | inactive | inactive | – | – | inactive | 0.646 µM (active) | – | – | inactive | inactive | inactive | – | – | – | – | inactive | – | inactive
13 | CCC(C)n1ncn(-c2ccc(N3CCN(c4ccc(OC[C@H]5CO[C@](Cn6cncn6)(c6ccc(Cl)cc6Cl)O5)cc4)CC3)cc2)c1=O (stereo partly drawn) | inactive | inactive | inactive | inactive | inactive | inactive | inactive | inactive | – | – | – | – | inactive | inactive | inactive | inactive | inactive | – | inactive | –
14 | O=C(O)Cn1cnnn1 | inactive | inactive | inactive | inactive | inactive | inactive | inactive | inactive | – | inactive | inactive | inactive | inactive | inactive | inactive | inactive | inactive | – | inactive | inactive
15 | CCCCCCCCCCC[C@@H](C[C@@H]1OC(=O)[C@H]1CCCCCC)OC(=O)[C@H](CC(C)C)NC=O | inactive | inactive | inactive | inactive | inactive | inactive | inactive | inactive | inactive | inactive | inactive | inactive | inactive | inactive | inactive | – | inactive | – | inactive | inactive
16 | O=C(Nc1ccccc1)c1cc(Cl)ccc1O | 13.7 µM (active) | inactive | inactive | 12.3 µM (active) | inactive | – | – | 40.8 µM (active) | – | inactive | inactive | inactive | – | – | 61.1 µM (active) | – | inactive | inactive | inactive | –
